Screening data (PubChem BioAssay)
PAFAH1B3 inh: inhibitors of human PAFAH1B3; 0.28% of 340,000 active; recombinant PAFAH1B3, FP-rhodamine probe, fluorescence polarization; inhibition, % at 3.39 µM; Q15102; AID 492972;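 active means inhibition above the screen-wide average of all tested compounds plus 3 SD, cut at about 25% in these data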;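 further: 0% = enzyme with DMSO only and 100% = wells lacking PAFAH1B3 protein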
PAFAH1B2 inh: inhibitors of human PAFAH1B2 | inhibition, % at 3.39 µM | P68402 | recombinant PAFAH1B2, FP-rhodamine activity probe, fluorescence polarization | AID 492953 | 1.2% of 340,000 active;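 active means inhibition above the mean of all tested compounds plus 3 SD, cut at about 24% in these data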;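 further: 0% = enzyme with DMSO and 100% = wells lacking PAFAH1B2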
PAFAH2 FP inh: inhibitors of human PAFAH2; Q99487; inhibition, % at 3.39 µM; 0.99% of 340,000 active; recombinant PAFAH2, FP-rhodamine activity probe, fluorescence polarization; AID 492956;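 active means inhibition above the mean over all tested compounds plus 3 SD, cut at about 30% in these data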;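 further: inhibitors block probe labeling of enzyme so polarization drops; 0% = enzyme with DMSO and 100% = wells lacking PAFAH2 protein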
PP1 inh: PP1-alpha (human) inhibition in PP5 counter-screen; 0.9% of 320,000 active; inhibition, % at 6.7 µM; purified PP1alpha, OMFP fluorescence; AID 2235; P62136;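 active means inhibition above the mean inhibition of all tested compounds plus 3 SD, computed separately for each screening campaign, cut at about 15% in these data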
Target sequence (P62136 whole entry, looked up): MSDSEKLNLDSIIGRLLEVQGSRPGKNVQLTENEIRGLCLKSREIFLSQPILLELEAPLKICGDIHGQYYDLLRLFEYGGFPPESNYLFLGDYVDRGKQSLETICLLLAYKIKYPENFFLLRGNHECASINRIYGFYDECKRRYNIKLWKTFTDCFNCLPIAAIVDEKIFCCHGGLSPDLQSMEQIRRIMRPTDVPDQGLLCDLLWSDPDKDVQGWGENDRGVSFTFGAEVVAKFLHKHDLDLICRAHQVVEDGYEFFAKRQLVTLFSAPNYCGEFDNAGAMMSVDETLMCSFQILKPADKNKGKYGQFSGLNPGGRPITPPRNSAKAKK
PP5 primary: PP5 (human) phosphatase inhibition; purified PP5c, OMFP substrate fluorescence; inhibition, % at 6.7 µM; 0.18% of 320,000 active; AID 1987;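 active means inhibition above the campaign's mean inhibition across all tested compounds plus 3 SD, cut at about 9.5% in these data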;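 further: 0% = DMSO only and 100% = 100 µM cantharidin control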
pPAFAH FP inh: pPAFAH (human) enzyme inhibition. 1.5% of 330,000 active. inhibition, % at 3.39 µM. recombinant pPAFAH, FP-rhodamine probe fluorescence polarization. Q13093;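 active means inhibition above the mean inhibition across the screen plus 3 SD, cut at about 25% in these data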;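 further: inhibitors block binding of the rhodamine activity-based probe so polarization drops; 0% = enzyme with DMSO and 100% = wells lacking pPAFAH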
PAFAH2 confirm: PAFAH2 (human) inhibition, confirmed | recombinant PAFAH2, FP-rhodamine activity probe, fluorescence polarization | 65% of 2,300 active | inhibition, % at 3.39 µM | shares compounds with PAFAH2 FP inh;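 active means mean inhibition over three repeats above a set limit taken from the earlier primary screen, cut at about 30% in these data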;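 further: inhibitor blocks binding of rhodamine activity probe so polarization falls; 0% = enzyme with DMSO and 100% = wells lacking PAFAH2 protein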
The depositor's hits bear a star; . = not tested or not shown. An excerpt weighted towards active compounds, which were near 3.4% of everything screened.

SMILES	PAFAH1B3 inh	PAFAH1B2 inh	PAFAH2 FP inh	PP1 inh	PP5 primary	pPAFAH FP inh	PAFAH2 confirm
CCOC(=O)Cn1c(=O)oc2cc(S(=O)(=O)NCCCc3ccccc3)ccc21	7	10	3	-3	-1	4	.
CC1CCc2cc(F)ccc2N1S(=O)(=O)c1ccc(F)cc1 (stereo not drawn)	5	15	1	1	1	3	.
CC1CCCC(NC(=O)COC(=O)c2ccc3ncsc3c2)C1C (stereo not drawn)	3	4	85*	-2	3	-4	76*
COc1ccccc1/C=C/C(=O)OCC(=O)Nc1ccc(Cl)cn1	4	3	83*	4	3	24	79*
COc1cc(/C=C/C(=O)OCC(=O)NCc2cccs2)ccc1OC(F)F	3	-1	33*	-4	3	6	51*
CCC1CN(C(=O)NCc2ccc(C)cc2)c2cc(C)ccc2O1 (stereo not drawn)	6	-5	-4	.	.	.	.
Cc1ccc(NC(=O)COC(=O)c2ccccc2F)cc1S(=O)(=O)N1CCCCC1	-1	1	67*	.	.	.	59*
COc1ccc2oc(=O)c(C(=O)NCC3CCCO3)cc2c1 (stereo not drawn)	4	-3	5	-8	2	2	.
Cc1ccc(S(=O)(=O)Nc2ccc(Br)cc2C(NCC(=O)O)c2ccccc2)cc1 (stereo not drawn)	4	21	2	15	1	10	.
CC(=O)C1=C(O)C(=O)N(C2CCCCC2)C1c1ccccc1 (stereo not drawn)	6	9	-2	1	0	1	.
Cc1ccc(CN2C(=O)N/C(=C\c3ccc(-c4ccc(C(=O)O)cc4C)o3)C2=O)cc1	16	13	9	10	2	5	.
O=C(OCc1nnc(-c2ccc([N+](=O)[O-])cc2)o1)c1ccc(F)c(S(=O)(=O)N2CCOCC2)c1	-2	5	30*	.	.	.	22
CNC(=O)c1ccc(NC(=O)c2cc(S(=O)(=O)N3CCOCC3)ccc2N2CCCC2)cc1	11	12	-1	-3	0	1	.
CCC(C)(C)C1CCc2c(sc(NC(=O)c3ccoc3C)c2C(N)=O)C1 (stereo not drawn)	2	1	14	0	2	4	.
COC(=O)c1ccccc1S(=O)(=O)NNC(=O)Nc1ccccc1	-2	-1	34*	-1	2	1	18
CC(=O)c1c(C)[nH]c(C(=O)OCC(=O)Nc2cccc(S(=O)(=O)N3CCCC3)c2)c1C	-5	-6	37*	-1	1	-9	15
COc1cc(/C=C/C(=O)OCC(=O)N2CCC(C)CC2)ccc1O	1	3	56*	-5	1	5	45*
COc1ccccc1/C=C/C(=O)OCC(=O)Nc1ccc2c(c1)OCCO2	5	-1	80*	-3	1	16	78*
CC(c1ccncn1)N(C)C(=O)c1ccc2oc(Cc3ccccc3)nc2c1 (stereo not drawn)	6	-3	36*	1	1	1	27
CNC(=S)NNC(=O)c1cccn(Cc2cccc(Cl)c2)c1=O	9	2	-5	-1	2	3	.
O=C1CC(c2nc3ccccc3[nH]2)CN1Cc1ccccc1 (stereo not drawn)	11	1	5	0	-1	7	.
CN(C)S(=O)(=O)c1cccc(NC(=O)COC(=O)/C=C/c2ccc(Br)o2)c1	-3	0	40*	0	1	2	35*
CCOc1ccccc1Nc1ccc(C(=O)O)cc1N	3	1	-2	5	3	7	.
CC(C)NC(=O)COC(=O)c1ccc(NS(=O)(=O)c2ccc3c(c2)OCCO3)cc1	5	-4	51*	-6	-1	20	43*
CC(NC(=O)COC(=O)c1cccc(S(=O)(=O)N2CCCC2)c1)c1ccccc1 (stereo not drawn)	9	5	53*	.	.	10	40*
CCN(CC)S(=O)(=O)c1ccc2c(c1)nc(CCC(=O)OCC(=O)N1CCc3ccccc31)n2C	7	5	71*	-2	-3	3	82*
CCN(CC(=O)Nc1ccccc1OC)C(=O)C1CCC1	-2	4	4	-4	1	5	.
CC1C=CCC2C(=O)N(c3ccc(Cl)cc3O)C(=O)C12 (stereo not drawn)	9	7	35*	-2	1	3	23
O=C(Oc1ccc(-c2csnn2)cc1)C1CC1	7	6	75*	-2	-2	20	76*
